Measurements from publication PMC4336329 (PLoS ONE, 2015).
The whole screen tested about 310,000 compounds, of which about 14,000 (4.5%) showed an effect of 50% or more. Effects have a minus sign here. The sample as a whole holds a higher share of strong results than the screen did.

Each molecule was assayed against human ether-à-go-go-related gene (hERG) potassium channel (human, UniProt Q12809) (assay: primary screen, population patch clamp on CHO cells stably expressing hERG; higher = less effect of the substance).
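Note: peak tail current of the secondary pulse compared with the same well before compound.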

Sequence of human ether-à-go-go-related gene (hERG) potassium channel (Q12809 whole entry, looked up): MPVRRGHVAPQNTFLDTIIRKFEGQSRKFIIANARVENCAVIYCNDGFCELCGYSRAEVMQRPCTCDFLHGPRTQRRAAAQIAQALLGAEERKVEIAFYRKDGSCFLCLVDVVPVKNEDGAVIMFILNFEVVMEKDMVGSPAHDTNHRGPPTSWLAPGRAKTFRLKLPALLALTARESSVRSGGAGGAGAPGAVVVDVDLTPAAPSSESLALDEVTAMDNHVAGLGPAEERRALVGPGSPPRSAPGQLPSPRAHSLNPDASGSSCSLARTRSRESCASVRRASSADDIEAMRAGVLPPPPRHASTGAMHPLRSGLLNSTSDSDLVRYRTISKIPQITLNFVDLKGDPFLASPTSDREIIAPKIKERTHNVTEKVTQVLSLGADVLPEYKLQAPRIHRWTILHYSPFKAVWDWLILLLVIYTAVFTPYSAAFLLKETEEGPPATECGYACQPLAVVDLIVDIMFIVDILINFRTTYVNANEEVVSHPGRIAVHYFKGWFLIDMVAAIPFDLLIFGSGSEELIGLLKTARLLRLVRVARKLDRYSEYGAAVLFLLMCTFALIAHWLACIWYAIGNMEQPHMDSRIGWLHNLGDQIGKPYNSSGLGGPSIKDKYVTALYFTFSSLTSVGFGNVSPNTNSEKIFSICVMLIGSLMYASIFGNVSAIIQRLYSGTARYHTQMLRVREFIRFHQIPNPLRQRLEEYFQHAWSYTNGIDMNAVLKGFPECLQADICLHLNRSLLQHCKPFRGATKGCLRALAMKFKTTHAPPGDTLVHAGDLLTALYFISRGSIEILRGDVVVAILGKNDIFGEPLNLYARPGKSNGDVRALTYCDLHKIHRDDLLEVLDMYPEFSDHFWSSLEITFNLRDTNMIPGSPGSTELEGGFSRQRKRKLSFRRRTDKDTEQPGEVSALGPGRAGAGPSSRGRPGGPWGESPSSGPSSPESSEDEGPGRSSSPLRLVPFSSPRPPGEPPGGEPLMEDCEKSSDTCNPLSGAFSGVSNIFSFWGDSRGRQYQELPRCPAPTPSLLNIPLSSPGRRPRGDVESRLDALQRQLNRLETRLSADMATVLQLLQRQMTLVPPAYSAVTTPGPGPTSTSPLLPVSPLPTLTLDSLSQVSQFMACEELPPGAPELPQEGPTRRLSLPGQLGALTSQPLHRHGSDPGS

SMILES	hERG current change (%, negative = inhibition) at 10uM
COc1cc(CNCCc2ccccc2F)ccc1OCc1ccc(Cl)nc1.Cl	-49.5%
CCc1ccc(-c2nc(CN3CCC(C(=O)N4CCN(c5ccccc5)CC4)CC3)c(C)o2)cc1	-71.3%
O=C(CNCCc1ccc(F)cc1)Nc1cc(F)ccc1F.O=C(O)C(=O)O	-19.9%
Cc1sc(NC(=O)c2ccco2)c(CN2CCCCC2)c1C	-49.9%
O=C(Nc1ccc(N2CCN(C(=O)c3ccco3)CC2)c(Cl)c1)c1cccnc1	-16.8%
CNS(=O)(=O)c1cccc2cccnc12	11.1%
N#Cc1c(N)c(C(=O)c2ccccc2)n2ccccc12	10.7%
Cc1ccccc1-c1nc(CN2CCC(C(=O)NCc3ccco3)CC2)c(C)o1	-73.6%
O=C(CNC(=O)c1cccc(F)c1)OCC(=O)N1CCCc2ccccc21	-0.321%
CC1(C)CC(=O)c2cc(C(=O)NC3CCSC3=O)c(=O)n(-c3ccccc3)c2C1 (stereo not drawn)	-0.214%
COc1ccc(-c2csc(NC(=O)c3ccc(OCC(=O)N4CCOCC4)c(OC)c3)n2)cc1	-48%
CCc1ccc(-c2csc3[n+]2CCN3C(C)=O)cc1.[Br-]	-29.1%
CN(C)CCN(C(=O)CCS(=O)(=O)c1ccccc1)c1nc2cc3c(cc2s1)OCO3.Cl	7.43%
O=C1CSC(c2ccncc2)N1Cc1ccc(F)cc1 (stereo not drawn)	1.53%
N#Cc1ccccc1COC(=O)CCC(=O)c1cccs1	-4.58%
Cc1c(Cl)cccc1NC(=O)Nc1ccccc1C(N)=O	19%
C=CCc1ccc(OCC(O)CN2CCN(c3ccccc3)CC2)c(OC)c1.Cl (stereo not drawn)	-70.3%
COc1ccccc1N1CCN(CCCn2c(=S)[nH]c3ccccc3c2=O)CC1	-61.6%
Cn1c(=O)[nH]c(=O)c2c1nc(N1CCN(Cc3ccccc3)CC1)n2CCCc1ccccc1	-31.9%
COc1ccc(C)cc1Nc1n[n+](-c2ccccc2)c(-c2cc([N+](=O)[O-])cc(OC)c2O)s1.[Cl-]	6.15%
O=C(NCc1ccccc1CN1CCCC1)c1cccc(S(=O)(=O)Nc2ccc(F)cc2)c1	-75.2%
CCn1cc(CN2CCC(C(=O)Nc3ccc(Oc4ccccc4)nc3)CC2)cn1	-30.3%

SMILES	hERG current change (%, negative = inhibition) at 10uM
Cn1c(N2CCC(C(N)=O)CC2)nc2c1c(=O)n(Cc1cccc(Br)c1)c(=O)n2C	-64.7%
COc1ccc(OC)c(CN2CCN(C(=O)CCNC(=O)c3ccc(Br)cc3)CC2)c1	-45.7%
CCN1C(=O)NC(=O)/C(=C\c2ccc(N3CCOCC3)cc2OC)C1=O	13.7%
CCn1c(=O)cc(OCC(=O)Nc2ccccc2N2CCN(C)CC2)c2ccccc21	-58.3%
CCOC(=O)c1ccc(NC(=O)c2sc3nc4n(c(=O)c3c2C)CCC4)cc1	8.82%
CC(NCc1ccc(Cl)c(Cl)c1)C(O)c1ccccc1.Cl (stereo not drawn)	-0.311%
CCOC(=O)N1CCN(c2nc(-c3cccs3)nc3ccccc23)CC1	-1.74%
O=C(Cn1ncc2c3ccccc3n(Cc3ccccc3)c2c1=O)NCCCN1CCCC1=O	-29.8%
CN(C)CCCNCCCCNC(=O)/C=N/O	0.266%
O=C1CCCC(O)=C1N=Nc1ccc(S(=O)(=O)N2CCOCC2)cc1	2.06%
CCCCCCCCCC[n+]1cccc(C(=O)N(CC)CC)c1.[Br-]	-0.215%
O=C(c1ccc2c(=O)n(C3CCCC3)c(=S)[nH]c2c1)N1CCN(C2CCCCC2)CC1	6.5%
O=C(CN1CCN(Cc2ccccc2F)C1=O)NCCc1ccc(Cl)cc1	-52.8%
Cn1cccc1/C=C1\SC(=S)N(NC(=O)c2ccccc2Cl)C1=O	1.91%
COCCCNC(=O)CC(NS(=O)(=O)c1ccc(Cl)cc1)c1ccc(OC)cc1 (stereo not drawn)	-0.0404%
COc1ccc(C(=O)Nc2ccc(N3CCCCCC3)cc2)cc1S(=O)(=O)N1CCOCC1	-40.1%
CC(C)C[C@@H](CO)N1CCN(Cc2ccc(Br)cc2)CCC1=O	-13.5%
Cc1[nH][nH]c(=O)c1C(c1cc([N+](=O)[O-])ccc1O)c1c(C)[nH][nH]c1=O	-62.5%
CCCCNC(=O)C1(O)c2cc(Br)ccc2NC(=O)N1c1cccc(OC)c1 (stereo not drawn)	7.42%
COc1cnc(-c2ccccn2)nc1N(C)C	-1.39%
CCN(CC)CCn1c(-c2ccc(C)cc2)nc(=S)c2c1CC(C)(C)OC2	-0.55%
COCc1ccc(CN2CCCC(CCC(=O)NCc3ccc(C)o3)C2)o1 (stereo not drawn)	-16.7%

SMILES	hERG current change (%, negative = inhibition) at 10uM
CCN(CC(=O)NC(=O)NC1CCCCC1)Cc1nc2ccccc2c(=O)[nH]1	-8.1%
CCOc1ccc(C(=O)N2CCN(Cc3ccccc3)CC2)cc1	-69.3%
Cc1nn(CC(=O)NCc2ccccc2)c(=O)c2cccn12	9.27%
Cc1ccc(OCCCN2CCCC2)c(C)c1.O=C(O)C(=O)O	-27.2%
COc1ccc(C(CNC(=O)C(CCSC)NC(=O)c2ccccc2Cl)N2CCCC2)cc1 (stereo not drawn)	-34.9%
CC(NC(=O)c1cc(-c2ccccc2)nc2ccccc12)C1CCCO1 (stereo not drawn)	-11%
CCN(CC)CCN(C(=O)c1ccc(S(=O)(=O)N2CCOCC2)cc1)c1nc2cc3c(cc2s1)OCCO3.Cl	-69.2%
CC(C#N)Sc1ncnc2sc3c(c12)CCC3 (stereo not drawn)	0.835%
CC(C)(C)OC(=O)NCCc1nnc(SCC(=O)Nc2cccc(Cl)c2)o1	6.91%
O=C(CCS(=O)(=O)c1ccccc1)Nc1ccc(Cl)cn1	-3.42%
OCCC1CN(Cc2ccccc2OC2CCCC2)CCN1Cc1ccsc1 (stereo not drawn)	-68.7%
Brc1cccc(-c2nnc3sc(CNC4CCCC4)cn23)c1	-16.2%
O=C(COC(=O)C12CC3CC(CC(O)(C3)C1)C2)NCCc1ccc(Cl)cc1	-10.8%
COc1ccc(CCNC(=S)NC2CCN(Cc3ccccc3)CC2)cc1OC	-39.1%
Cc1ccc(OCCCCn2ccnc2)c([N+](=O)[O-])c1	-51.5%
CS(=O)(=O)N(CC(=O)N1CCN(Cc2ccccc2)CC1)c1cccc(F)c1	-36.3%
O=C(Cn1nnc(-c2ccc(Cl)cc2)n1)N1CCN(C(=O)c2ccco2)CC1	-65%
O=c1c2ccccc2ncn1-c1ccc([N+](=O)[O-])cc1[N+](=O)[O-]	10.7%
CC(NC(=O)c1cc([N+](=O)[O-])cc([N+](=O)[O-])c1)C1CC2CCC1C2 (stereo not drawn)	-7.55%
S=C(NCCN(C1CCCCC1)C1CCCC1)Nc1cccc(Cl)c1	-71.3%
O=C(NC(=S)Nc1ccccc1N1CCOCC1)c1cccc([N+](=O)[O-])c1	17.6%
Cc1nc2cc(CO)ccc2s1	9.23%

SMILES	hERG current change (%, negative = inhibition) at 10uM
CCOc1cc(N2CCOCC2)c(OCC)cc1NC(=O)C(C)(C)C	17.4%
COCc1cc(C)n(CC(=O)NCC2CCCO2)c(=O)c1C#N (stereo not drawn)	12%
Cc1cc(C)nc(SCc2nnc(SCC(=O)NCc3ccco3)n2-c2ccccc2)n1	-14.5%
COc1ccc(CN2CCCC(C(=O)c3ccc(Cl)cc3)C2)cc1Cn1cncn1 (stereo not drawn)	-78%
COC(=O)CSc1ncnc2c1sc1nc3c(cc12)COC(C)(C)C3	23.5%
NS(=O)(=O)c1ccc(CCNC(=O)CCc2nc3sc4c(c3c(=O)[nH]2)CCCC4)cc1	17.6%
COc1ccc(C(=O)N2CCN(Cc3ccccn3)CC2)cc1.O=C(O)C(=O)O	-5.82%
CCOc1ccccc1OCCNC1CCCC1	8.26%
O=C(CSc1nc(C(F)(F)F)cc(=O)[nH]1)Nc1nccs1	18.5%
COc1cc2nc(SCC(N)=O)n(CCC3=CCCCC3)c(=O)c2cc1OC	-10.9%
CC1CCCCN1C(=O)/C(=C\c1ccccc1)c1ccccc1 (stereo not drawn)	-17.4%
O=[N+]([O-])c1ccc(Cc2ccccn2)c([N+](=O)[O-])c1	-50.2%
CCC(=O)Nc1nc2ccccc2n1CCN(CC)CC	-14.1%
CCOC(=O)N1CCN(c2nc(-c3ccccc3)c3cc(C)ccc3n2)CC1	-8.98%
COc1ccc(CNC(=O)CC2C(=O)NCCN2C2Cc3ccccc3C2)cc1 (stereo not drawn)	-28.5%
O=C(NCCc1ccccn1)c1nc(Cn2cc(Br)cn2)no1	11.4%
O=C(O)c1ccc(NS(=O)(=O)c2ccc(Cl)c(Cl)c2)cc1O	-1.71%
O=C(CCN1CCN(c2ccccc2)CC1)Nc1ccccc1F	8.14%
CCc1ccc(OCCSc2nc3ccccc3n2CC(=O)O)cc1	3.37%
CC(C)C(=O)N1CCN(CCN=CC2=C(O)CC(c3ccco3)CC2=O)CC1 (stereo not drawn)	0.717%
CC(=O)c1ccc(NS(=O)(=O)c2c(C)cc(C)cc2C)cc1	17.9%
